For one experiment, the target named is Epidermal growth factor receptor (Homo sapiens) (UniProt P00533). The experiment can be described thus: EGFR binders on small-molecule microarrays, primary screen, biochemical, small-molecule microarray, 635 nm fluorescence (AID 1104).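 Further: score merges 667 nm emission intensity with spot signal to noise over triplicate slides.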 The note with it: EGFR binding, higher = more signal.
Epidermal growth factor receptor (Homo sapiens), sequence (P00533 whole entry, looked up): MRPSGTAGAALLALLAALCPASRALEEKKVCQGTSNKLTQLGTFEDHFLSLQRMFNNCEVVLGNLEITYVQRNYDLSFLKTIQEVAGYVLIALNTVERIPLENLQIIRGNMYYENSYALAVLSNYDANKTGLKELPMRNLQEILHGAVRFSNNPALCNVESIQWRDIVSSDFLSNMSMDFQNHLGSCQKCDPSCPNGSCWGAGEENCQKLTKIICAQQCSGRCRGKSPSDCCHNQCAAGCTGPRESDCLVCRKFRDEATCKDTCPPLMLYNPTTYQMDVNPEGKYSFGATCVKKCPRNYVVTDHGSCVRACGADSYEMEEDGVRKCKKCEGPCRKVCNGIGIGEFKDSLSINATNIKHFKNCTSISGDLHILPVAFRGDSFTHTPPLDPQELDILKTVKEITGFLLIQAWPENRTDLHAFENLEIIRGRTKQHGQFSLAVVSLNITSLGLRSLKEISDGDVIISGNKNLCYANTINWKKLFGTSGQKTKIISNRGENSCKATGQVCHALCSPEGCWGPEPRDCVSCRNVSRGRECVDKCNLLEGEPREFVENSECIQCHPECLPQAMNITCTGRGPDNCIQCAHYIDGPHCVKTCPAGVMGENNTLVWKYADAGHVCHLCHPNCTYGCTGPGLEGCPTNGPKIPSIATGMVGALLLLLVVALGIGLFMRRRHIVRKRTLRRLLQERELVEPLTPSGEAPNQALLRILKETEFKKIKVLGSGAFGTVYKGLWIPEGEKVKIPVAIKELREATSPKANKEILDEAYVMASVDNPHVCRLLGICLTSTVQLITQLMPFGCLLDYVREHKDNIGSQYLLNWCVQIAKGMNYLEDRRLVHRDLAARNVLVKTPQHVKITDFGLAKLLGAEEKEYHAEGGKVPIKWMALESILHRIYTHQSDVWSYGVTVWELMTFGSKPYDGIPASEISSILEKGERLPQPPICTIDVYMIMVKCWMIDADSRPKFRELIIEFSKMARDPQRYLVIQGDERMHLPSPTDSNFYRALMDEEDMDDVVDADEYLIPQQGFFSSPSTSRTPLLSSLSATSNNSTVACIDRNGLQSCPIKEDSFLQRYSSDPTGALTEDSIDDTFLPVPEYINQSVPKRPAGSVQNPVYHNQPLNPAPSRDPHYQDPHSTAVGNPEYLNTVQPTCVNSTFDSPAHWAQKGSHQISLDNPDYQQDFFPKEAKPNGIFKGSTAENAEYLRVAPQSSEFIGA
Take `Cc1cc2c(c(=O)o1)[C@@H](O)[C@H]1O[C@H]1C2=O`: the composite z-score stood at 0.287.
Same read-out and setting: the figure for `CCOC(=O)CCN1C(=O)[C@H]2[C@H]3[C@H](O)[C@H](O)CC(=NNC(=O)OCc4ccccc4)[C@@H]3CC[C@H]2C1=O` is 0.188; for `O=C1[C@H]2[C@H]3[C@H](O)[C@H](O)CC(=NOC[C@@H](O)COCc4ccco4)[C@@H]3CC[C@H]2C(=O)N1C[C@@H]1CCCO1` it is 1.14.
On the same count and under the same terms, the figure for `CC(C)CON=C1C[C@@H](O)[C@@H](O)[C@@H]2[C@@H]3C(=O)N(C[C@@H]4CCCO4)C(=O)[C@@H]3CC[C@@H]12` is -0.151.
The same measure, in the same setting: the figure for `CON=Cc1ccc(C(=O)N2[C@H](c3ccc(C)cc3)[C@@H](C)CC[C@H]2C(=O)OC)cc1` is 0.594.
On to `C[C@@H](c1ccccc1)N1C(=O)[C@H]2[C@H]3[C@H](O)[C@H](O)CC(=O)[C@H]3CC[C@H]2C1=O`, for which the composite z-score was found to be 0.202.
The same measure, in the same setting: to `CC(C)CON=C1C[C@@H](O)[C@@H](O)[C@@H]2[C@@H]3C(=O)N(Cc4ccc5c(c4)OCO5)C(=O)[C@@H]3CC[C@H]12` belongs 0.216; to `CCN1C(=O)[C@H]2[C@H]3[C@H](O)[C@H](O)CC(=NOCC(C)C)[C@@H]3CC[C@H]2C1=O`, 0.767.
The same measure, in the same setting: the figure for `CC(C)=NO[C@H](C)c1cn([C@H](CO)Cc2ccccc2)nn1` is 0.17; for `CCCNC(=O)OC[C@H]1O[C@H](c2ccccc2)C=C[C@@H]1Oc1ccc(OC)cc1` it is 0.424.
On the same count and under the same terms, to `C[C@@H]1CC[C@H]2C(=O)O[C@@H](Cc3ccccc3)CN2[C@H]1c1ccc(Br)cc1` belongs 0.389; to `COc1ccc(O[C@H]2C=C[C@@H](c3ccccc3)O[C@@H]2CON=C(C)CCC(=O)OC[C@H]2O[C@H](c3ccccc3)C=C[C@@H]2Oc2ccc(OC)cc2)cc1`, -1.63; to `O=C1[C@H]2[C@H]3[C@H](O)[C@H](O)CC(=NOCc4ccccc4)[C@@H]3CC[C@H]2C(=O)N1Cc1ccc2c(c1)OCO2`, 0.317.
`COC(=O)CC=C[C@@H](C)[C@@H](C=NO[C@@H]1O[C@H](COC(C)=O)[C@@H](OC(C)=O)[C@H](OC(C)=O)[C@H]1OC(C)=O)OC` registered a composite z-score of 0.383.
On the same count and under the same terms, the figure for `COc1cccc([C@H]2Oc3ccc(OC)cc3C(=NOC[C@@H](O)[C@H]3O[C@@H]4OC(C)(C)O[C@@H]4[C@H]3O)[C@@H]2O)c1` is 0.35.
`O=C1C[C@@H](O)[C@@H](O)[C@@H]2[C@@H]3C(=O)N(Cc4ccccc4)C(=O)[C@@H]3CC[C@@H]12` returned a composite z-score of 0.506.
Turning to `CO[C@H]1COC(=O)CC=C[C@@H](C)[C@H](OC)COC(=O)CCC[C@@H]1C`, the composite z-score turned out to be 0.487.
On the same count and under the same terms, the figure for `CCN1C(=O)[C@H]2[C@H]3[C@H](O)[C@H](O)CC(=NNC(=O)OCc4ccc(OC)cc4)[C@@H]3CC[C@H]2C1=O` is -0.0752.

In another experiment the target is Follistatin-related protein 3 (Homo sapiens) (UniProt O95633). As to the kind of experiment: FSTL3 binders on small-molecule microarrays, primary screen, biochemical, small-molecule microarray, 635 nm fluorescence (AID 1105).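 Further: score merges emission near 667 nm and signal to noise per printed spot across three slides.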 The note with it: FSTL3 binding, higher = more signal.
Follistatin-related protein 3 (Homo sapiens), sequence (O95633 whole entry, looked up): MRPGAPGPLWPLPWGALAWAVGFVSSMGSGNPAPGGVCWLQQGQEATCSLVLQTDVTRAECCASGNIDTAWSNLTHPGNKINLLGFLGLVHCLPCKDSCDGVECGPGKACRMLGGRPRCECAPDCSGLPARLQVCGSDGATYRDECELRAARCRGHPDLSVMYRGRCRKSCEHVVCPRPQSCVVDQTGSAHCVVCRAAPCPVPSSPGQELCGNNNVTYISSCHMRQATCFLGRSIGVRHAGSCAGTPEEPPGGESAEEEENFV
For `O=C1CCCC(C2=CCCCC2=O)C1` (centres undefined), the composite z-score was 0.668.
Same read-out and setting: to `Cn1c(=O)n2n(c1=O)[C@H]1[C@H](O)[C@@H]3O[C@@H]3C(=NOCc3ccccc3)[C@H]1CC2` belongs -0.136; to `CO[C@H](C1CCCCC1)[C@H](C)C=CCC(=O)OCCCc1ccccc1`, 0.201; to `COC(=O)[C@H](C)NC(=O)CCC1CC(OC(=O)NCc2ccc3c(c2)OCO3)CC2(CCCC(COC(=O)NCC(c3ccccc3)c3ccccc3)O2)O1` (some centres undefined), 1.2.
Still for that read-out and setting: to `O=c1n(-c2ccccc2)c(=O)n2n1CC[C@@H]1C(=NOCc3ccccc3)[C@H]3O[C@H]3[C@@H](O)[C@@H]12` belongs -0.136; to `COC(=O)[C@H]1[C@@H](O)[C@@]2(O)c3ccccc3O[C@@]2(c2ccccc2)[C@@H]1c1ccccc1`, -0.134; to `COC(=O)CC=C[C@@H](C)[C@@H](C=NOC(C)CN1CCCc2nc(C)c(C)cc21)OC` (some centres undefined), 0.406.
Same read-out and setting: to `COC(=O)[C@H](C)NC(=O)CCC1CC(OC(=O)NCCc2ccc(F)cc2)CC2(CCCC(COC(=O)NCc3cccc(C(F)(F)F)c3)O2)O1` (some centres undefined) belongs 1.31.
`Cc1ccc(S(=O)(=O)N[C@H]2COC(=O)CC=C[C@H](C)[C@@H](NS(=O)(=O)c3ccc(C)cc3)COC(=O)CC=C[C@@H]2C)cc1` returned a composite z-score of 0.577.
Same read-out and setting: the figure for `CON=C1[C@H]2CCn3c(=O)n(-c4ccccc4)c(=O)n3[C@H]2[C@H](O)[C@@H]2O[C@H]12` is 0.488; for `C#CCCCON=C1C[C@@H](O)[C@@H](O)[C@@H]2[C@@H]3C(=O)N(C(C)(C)C)C(=O)[C@@H]3CC[C@@H]12` it is -0.576.
Regarding `CO[C@H]1COC(=O)CC=C[C@@H](C)[C@H](NS(=O)(=O)c2ccc(C)cc2)COC(=O)CCC[C@@H]1C`, the composite z-score is 1.04.
Compound `COc1ccc(COC(=O)NN=C2C[C@@H](O)[C@@H](O)[C@@H]3[C@@H]4C(=O)N(c5ccc(F)cc5F)C(=O)[C@@H]4CC[C@H]23)cc1` yielded a composite z-score of -0.496.
On to `COc1ccc(O[C@H]2C=C[C@@H](c3ccccc3)O[C@@H]2COC(=O)CCC(C)=NOC[C@@H](O)[C@H]2O[C@@H]3OC(C)(C)O[C@@H]3[C@H]2O)cc1`, for which the composite z-score was 0.847.
Same read-out and setting: the figure for `CO[C@H]1COC(=O)CC=C[C@H](C)[C@@H](OC)COC(=O)[C@H](C)COC(=O)CC=C[C@@H]1C` is 1.1; for `CCOC(=O)C1=NO[C@]2(C=C(Br)C3(OCCCO3)[C@H]3O[C@H]32)C1` it is -0.425.
In turn, `Cc1cc2c(nc1C)CCCCN2CC(C)ON=C1[C@H]2CCn3c(=O)n(-c4ccccc4)c(=O)n3[C@H]2[C@H](O)[C@@H]2O[C@H]12` (some centres undefined) yielded a composite z-score of 1.05.
`COc1ccc(O[C@H]2C=C[C@@H](c3ccccc3)O[C@@H]2COC(=O)CCC(C)=NO[C@@H]2O[C@H](COC(C)=O)[C@@H](OC(C)=O)[C@H](OC(C)=O)[C@H]2OC(C)=O)cc1` showed a composite z-score of 1.12.
In turn, `Cc1cc2c(c(=O)o1)[C@@H](O)[C@H]1O[C@H]1C2=O` registered a composite z-score of 0.522.
On the same count and under the same terms, the figure for `CCOC(=O)CCN1C(=O)[C@H]2[C@H]3[C@H](O)[C@H](O)CC(=NNC(=O)OCc4ccccc4)[C@@H]3CC[C@H]2C1=O` is 0.993.
`O=C1[C@H]2[C@H]3[C@H](O)[C@H](O)CC(=NOC[C@@H](O)COCc4ccco4)[C@@H]3CC[C@H]2C(=O)N1C[C@@H]1CCCO1` displayed a composite z-score of 1.49.
Regarding `CC(C)CON=C1C[C@@H](O)[C@@H](O)[C@@H]2[C@@H]3C(=O)N(C[C@@H]4CCCO4)C(=O)[C@@H]3CC[C@@H]12`, the composite z-score was -0.336.
On the same count and under the same terms, the figure for `CON=Cc1ccc(C(=O)N2[C@H](c3ccc(C)cc3)[C@@H](C)CC[C@H]2C(=O)OC)cc1` is 0.512; for `C[C@@H](c1ccccc1)N1C(=O)[C@H]2[C@H]3[C@H](O)[C@H](O)CC(=O)[C@H]3CC[C@H]2C1=O` it is 0.548; for `CC(C)CON=C1C[C@@H](O)[C@@H](O)[C@@H]2[C@@H]3C(=O)N(Cc4ccc5c(c4)OCO5)C(=O)[C@@H]3CC[C@H]12` it is 0.671.
The same measure, in the same setting: to `CCN1C(=O)[C@H]2[C@H]3[C@H](O)[C@H](O)CC(=NOCC(C)C)[C@@H]3CC[C@H]2C1=O` belongs 0.912; to `CC(C)=NO[C@H](C)c1cn([C@H](CO)Cc2ccccc2)nn1`, -0.275.
Regarding `CCCNC(=O)OC[C@H]1O[C@H](c2ccccc2)C=C[C@@H]1Oc1ccc(OC)cc1`, the composite z-score was determined as 0.108.
The same measure, in the same setting: the figure for `C[C@@H]1CC[C@H]2C(=O)O[C@@H](Cc3ccccc3)CN2[C@H]1c1ccc(Br)cc1` is 0.416; for `COc1ccc(O[C@H]2C=C[C@@H](c3ccccc3)O[C@@H]2CON=C(C)CCC(=O)OC[C@H]2O[C@H](c3ccccc3)C=C[C@@H]2Oc2ccc(OC)cc2)cc1` it is -1.25.
Still for that read-out and setting: to `O=C1[C@H]2[C@H]3[C@H](O)[C@H](O)CC(=NOCc4ccccc4)[C@@H]3CC[C@H]2C(=O)N1Cc1ccc2c(c1)OCO2` belongs 0.517.
Still for that read-out and setting: the figure for `COC(=O)CC=C[C@@H](C)[C@@H](C=NO[C@@H]1O[C@H](COC(C)=O)[C@@H](OC(C)=O)[C@H](OC(C)=O)[C@H]1OC(C)=O)OC` is -0.4.
Compound `COc1cccc([C@H]2Oc3ccc(OC)cc3C(=NOC[C@@H](O)[C@H]3O[C@@H]4OC(C)(C)O[C@@H]4[C@H]3O)[C@@H]2O)c1` yielded a composite z-score of 0.492.
Same read-out and setting: the figure for `O=C1C[C@@H](O)[C@@H](O)[C@@H]2[C@@H]3C(=O)N(Cc4ccccc4)C(=O)[C@@H]3CC[C@@H]12` is 0.888; for `CO[C@H]1COC(=O)CC=C[C@@H](C)[C@H](OC)COC(=O)CCC[C@@H]1C` it is 0.633; for `CCN1C(=O)[C@H]2[C@H]3[C@H](O)[C@H](O)CC(=NNC(=O)OCc4ccc(OC)cc4)[C@@H]3CC[C@H]2C1=O` it is 0.0539.

Values taken from PubChem BioAssay.
